From the supplement of paper PMC10849652
Of roughly 7,900 targets only a part is listed; those with a hit were picked by preference. About 0.6% of all pairs of compound and target were hits. Values without a mark were called inactive.

Experiments:
Assay in all cases: log2 fold change, soluble protein after heating vs DMSO (PISA); higher = thermal stabilisation; K562 cells, 10 uM, 30 min; active = over 0.2 and 3.5 SD of the protein, either way, in both replicates (recomputed)
[1] = compound: CS(=O)(=O)c1ccc(-c2cnc(N)c(C(=O)Nc3ccccc3)n2)cc1
Outline: (§1)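 Quantification of soluble protein used TMTpro 16plex LC-MS/MS, with channel sums equalised. Samples were the supernatant after 21,000xg for 90 min of pooled aliquots from K562 cells (2×10^6 cells/mL) treated with 10 μM compound for 30 min, heated for 3 min over 48°C-58°C, and extracted in PBS with 0.5% NP-40 at 4°C. Values, from duplicates, describe thermal stability against control samples on a log2 fold-change scale.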

crizotinib = compound: C[C@@H](Oc1cc(-c2cnn(C3CCNCC3)c2)cnc1N)c1c(Cl)ccc(F)c1Cl [crizotinib]
Outline: as §1

[2] = compound: C[C@@H]1COCCN1C2=NC(=NC(=C2)C3(CC3)S(=O)(=O)C)C4=C5C=CNC5=CC=C4
Outline: as §1

[3] = compound: C[C@H](C1=CC=C(C=C1)C(=O)NC2=C3C=CNC3=NC=C2)N
Outline: as §1

duvelisib = compound: C[C@H](Nc1ncnc2nc[nH]c12)c1cc2cccc(Cl)c2c(=O)n1-c1ccccc1 [duvelisib]
Outline: as §1

gandotinib = compound: Cc1cc(Nc2cc(CN3CCOCC3)c3nc(C)c(Cc4ccc(Cl)cc4F)n3n2)n[nH]1 [gandotinib]
Outline: as §1

tozasertib = compound: Cc1cc(Nc2cc(N3CCN(C)CC3)nc(Sc3ccc(NC(=O)C4CC4)cc3)n2)n[nH]1 [tozasertib]
Outline: as §1

[4] = compound: Cc1cc(SCc2sc(-c3ccc(C(F)(F)F)cc3)nc2C)ccc1OCC(=O)O
Outline: as §1

doramapimod = compound: Cc1ccc(-n2nc(C(C)(C)C)cc2NC(=O)Nc2ccc(OCCN3CCOCC3)c3ccccc23)cc1 [doramapimod]
Outline: as §1

ispinesib = compound: Cc1ccc(C(=O)N(CCCN)[C@@H](c2nc3cc(Cl)ccc3c(=O)n2Cc2ccccc2)C(C)C)cc1 [ispinesib]
Outline: as §1

UniProt Q15629, sequence (Q15629 whole entry, looked up): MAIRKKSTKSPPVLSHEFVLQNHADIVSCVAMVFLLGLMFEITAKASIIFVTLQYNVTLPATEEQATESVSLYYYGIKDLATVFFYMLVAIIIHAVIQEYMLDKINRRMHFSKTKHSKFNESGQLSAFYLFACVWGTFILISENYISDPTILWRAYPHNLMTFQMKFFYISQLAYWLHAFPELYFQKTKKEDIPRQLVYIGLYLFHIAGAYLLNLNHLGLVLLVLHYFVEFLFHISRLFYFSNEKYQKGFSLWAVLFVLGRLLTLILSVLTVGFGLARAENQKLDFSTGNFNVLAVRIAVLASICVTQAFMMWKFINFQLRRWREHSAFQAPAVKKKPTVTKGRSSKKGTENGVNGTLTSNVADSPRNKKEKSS
UniProt Q12888, sequence (Q12888 whole entry, looked up): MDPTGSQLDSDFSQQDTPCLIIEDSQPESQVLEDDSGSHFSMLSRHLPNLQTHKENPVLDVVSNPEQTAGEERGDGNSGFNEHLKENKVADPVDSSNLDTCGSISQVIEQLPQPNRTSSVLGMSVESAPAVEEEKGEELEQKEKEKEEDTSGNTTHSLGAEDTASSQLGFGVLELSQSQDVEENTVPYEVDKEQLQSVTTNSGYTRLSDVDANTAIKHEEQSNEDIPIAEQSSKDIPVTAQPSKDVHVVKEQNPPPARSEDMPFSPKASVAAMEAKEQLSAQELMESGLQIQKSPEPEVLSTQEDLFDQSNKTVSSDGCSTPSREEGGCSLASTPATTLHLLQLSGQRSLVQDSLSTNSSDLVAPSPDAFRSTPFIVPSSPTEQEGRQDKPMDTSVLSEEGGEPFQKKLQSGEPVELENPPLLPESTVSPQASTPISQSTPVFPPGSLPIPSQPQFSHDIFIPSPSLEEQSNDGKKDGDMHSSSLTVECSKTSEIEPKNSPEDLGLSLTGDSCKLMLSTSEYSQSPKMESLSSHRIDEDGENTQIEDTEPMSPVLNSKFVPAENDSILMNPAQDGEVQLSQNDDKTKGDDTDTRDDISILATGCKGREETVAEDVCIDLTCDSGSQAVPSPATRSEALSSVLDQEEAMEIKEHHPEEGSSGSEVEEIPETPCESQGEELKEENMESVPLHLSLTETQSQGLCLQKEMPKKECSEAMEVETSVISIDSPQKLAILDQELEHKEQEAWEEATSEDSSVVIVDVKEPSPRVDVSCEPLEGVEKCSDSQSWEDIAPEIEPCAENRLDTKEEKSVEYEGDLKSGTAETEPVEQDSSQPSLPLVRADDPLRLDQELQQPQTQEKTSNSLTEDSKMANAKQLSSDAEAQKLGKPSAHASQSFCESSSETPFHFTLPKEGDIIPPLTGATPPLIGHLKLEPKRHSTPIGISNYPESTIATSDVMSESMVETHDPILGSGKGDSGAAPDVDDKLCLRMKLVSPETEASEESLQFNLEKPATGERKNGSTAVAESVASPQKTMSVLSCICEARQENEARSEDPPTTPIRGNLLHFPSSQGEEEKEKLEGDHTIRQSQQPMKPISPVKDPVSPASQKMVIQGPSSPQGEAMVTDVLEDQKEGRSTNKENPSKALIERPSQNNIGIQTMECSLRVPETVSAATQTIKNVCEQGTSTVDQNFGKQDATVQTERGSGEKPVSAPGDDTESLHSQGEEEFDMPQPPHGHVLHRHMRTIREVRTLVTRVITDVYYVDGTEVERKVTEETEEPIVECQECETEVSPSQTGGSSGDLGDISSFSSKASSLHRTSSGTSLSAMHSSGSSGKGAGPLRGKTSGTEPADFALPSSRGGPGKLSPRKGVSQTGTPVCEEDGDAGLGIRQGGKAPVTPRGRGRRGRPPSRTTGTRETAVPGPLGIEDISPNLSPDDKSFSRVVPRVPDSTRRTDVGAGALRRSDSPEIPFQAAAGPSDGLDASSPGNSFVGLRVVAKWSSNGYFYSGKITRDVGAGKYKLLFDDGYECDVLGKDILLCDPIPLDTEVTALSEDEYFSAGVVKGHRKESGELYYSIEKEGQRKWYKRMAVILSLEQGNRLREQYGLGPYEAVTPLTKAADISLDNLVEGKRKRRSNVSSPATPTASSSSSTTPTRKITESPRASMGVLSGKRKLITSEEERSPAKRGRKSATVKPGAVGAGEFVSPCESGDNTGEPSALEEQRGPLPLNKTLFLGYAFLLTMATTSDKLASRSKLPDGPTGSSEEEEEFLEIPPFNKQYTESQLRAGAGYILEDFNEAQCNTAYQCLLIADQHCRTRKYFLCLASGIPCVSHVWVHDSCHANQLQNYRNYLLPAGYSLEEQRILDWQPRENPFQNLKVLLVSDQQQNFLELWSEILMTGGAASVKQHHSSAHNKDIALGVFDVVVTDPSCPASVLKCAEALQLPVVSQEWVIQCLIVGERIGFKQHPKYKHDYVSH
UniProt Q9BZH6, sequence (Q9BZH6 whole entry, looked up): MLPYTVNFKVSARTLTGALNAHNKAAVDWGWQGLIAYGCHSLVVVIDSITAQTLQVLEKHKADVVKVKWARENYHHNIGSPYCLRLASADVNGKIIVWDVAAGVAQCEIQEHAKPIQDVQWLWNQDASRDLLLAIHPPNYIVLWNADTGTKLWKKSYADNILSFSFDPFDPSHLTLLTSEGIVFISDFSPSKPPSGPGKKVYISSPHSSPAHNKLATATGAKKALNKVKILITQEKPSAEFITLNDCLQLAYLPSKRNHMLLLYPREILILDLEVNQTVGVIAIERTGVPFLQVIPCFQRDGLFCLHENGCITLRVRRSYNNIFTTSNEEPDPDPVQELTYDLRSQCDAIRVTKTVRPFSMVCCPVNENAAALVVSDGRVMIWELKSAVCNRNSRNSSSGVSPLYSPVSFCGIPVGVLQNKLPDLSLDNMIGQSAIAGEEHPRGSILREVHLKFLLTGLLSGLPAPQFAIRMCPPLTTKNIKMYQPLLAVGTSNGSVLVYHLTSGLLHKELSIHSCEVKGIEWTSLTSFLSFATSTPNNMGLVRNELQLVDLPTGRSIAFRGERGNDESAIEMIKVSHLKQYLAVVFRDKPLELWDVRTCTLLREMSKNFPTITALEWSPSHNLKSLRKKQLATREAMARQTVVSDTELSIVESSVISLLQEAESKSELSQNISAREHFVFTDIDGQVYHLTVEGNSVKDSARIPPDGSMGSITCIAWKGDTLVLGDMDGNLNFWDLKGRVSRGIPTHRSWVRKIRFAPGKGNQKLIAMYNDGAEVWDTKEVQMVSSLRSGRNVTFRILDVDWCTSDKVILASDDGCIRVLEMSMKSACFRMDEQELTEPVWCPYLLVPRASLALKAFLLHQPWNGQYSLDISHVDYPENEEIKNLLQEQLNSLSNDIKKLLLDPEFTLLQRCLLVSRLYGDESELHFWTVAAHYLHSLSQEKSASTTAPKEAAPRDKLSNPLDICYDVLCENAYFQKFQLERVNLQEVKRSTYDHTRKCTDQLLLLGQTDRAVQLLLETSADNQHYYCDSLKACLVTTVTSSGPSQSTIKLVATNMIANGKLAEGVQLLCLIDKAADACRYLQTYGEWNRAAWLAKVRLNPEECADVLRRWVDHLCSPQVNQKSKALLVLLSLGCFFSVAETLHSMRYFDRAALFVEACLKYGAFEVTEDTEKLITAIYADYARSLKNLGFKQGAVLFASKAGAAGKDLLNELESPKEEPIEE
UniProt A5PLN9, sequence (A5PLN9 whole entry, looked up): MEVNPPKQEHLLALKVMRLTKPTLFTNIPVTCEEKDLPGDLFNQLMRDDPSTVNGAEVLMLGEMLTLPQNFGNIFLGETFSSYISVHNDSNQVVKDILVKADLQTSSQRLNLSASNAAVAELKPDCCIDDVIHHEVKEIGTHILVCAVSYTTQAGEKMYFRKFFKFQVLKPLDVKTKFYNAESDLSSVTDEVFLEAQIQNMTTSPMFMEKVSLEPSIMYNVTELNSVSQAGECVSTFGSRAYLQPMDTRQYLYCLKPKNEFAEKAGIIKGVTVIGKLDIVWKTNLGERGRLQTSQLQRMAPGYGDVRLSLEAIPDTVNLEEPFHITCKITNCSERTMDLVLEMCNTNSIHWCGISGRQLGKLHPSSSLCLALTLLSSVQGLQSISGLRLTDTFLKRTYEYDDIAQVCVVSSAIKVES
UniProt Q6VEQ5, sequence (Q6VEQ5 whole entry, looked up): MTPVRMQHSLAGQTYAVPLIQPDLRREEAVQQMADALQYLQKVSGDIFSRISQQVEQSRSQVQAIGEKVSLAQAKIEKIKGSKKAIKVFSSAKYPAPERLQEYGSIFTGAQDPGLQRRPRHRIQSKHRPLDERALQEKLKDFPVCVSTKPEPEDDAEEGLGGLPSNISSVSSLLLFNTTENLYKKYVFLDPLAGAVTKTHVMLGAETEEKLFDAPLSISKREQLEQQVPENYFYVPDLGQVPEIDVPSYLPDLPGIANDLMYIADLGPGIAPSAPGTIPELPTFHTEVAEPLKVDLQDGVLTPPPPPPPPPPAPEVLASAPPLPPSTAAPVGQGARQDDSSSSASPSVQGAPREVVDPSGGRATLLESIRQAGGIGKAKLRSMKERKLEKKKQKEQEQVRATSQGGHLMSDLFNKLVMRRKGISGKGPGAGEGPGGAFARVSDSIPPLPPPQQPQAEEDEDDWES
UniProt Q96LJ8, sequence (Q96LJ8 whole entry, looked up): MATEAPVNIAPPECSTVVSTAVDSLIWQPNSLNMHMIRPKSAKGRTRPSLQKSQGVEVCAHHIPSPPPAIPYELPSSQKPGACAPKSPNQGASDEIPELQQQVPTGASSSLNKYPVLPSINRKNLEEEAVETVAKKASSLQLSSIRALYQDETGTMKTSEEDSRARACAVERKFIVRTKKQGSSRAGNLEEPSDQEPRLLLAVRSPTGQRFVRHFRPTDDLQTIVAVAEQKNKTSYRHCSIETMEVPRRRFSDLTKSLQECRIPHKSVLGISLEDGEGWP
UniProt Q01081, sequence (Q01081 whole entry, looked up): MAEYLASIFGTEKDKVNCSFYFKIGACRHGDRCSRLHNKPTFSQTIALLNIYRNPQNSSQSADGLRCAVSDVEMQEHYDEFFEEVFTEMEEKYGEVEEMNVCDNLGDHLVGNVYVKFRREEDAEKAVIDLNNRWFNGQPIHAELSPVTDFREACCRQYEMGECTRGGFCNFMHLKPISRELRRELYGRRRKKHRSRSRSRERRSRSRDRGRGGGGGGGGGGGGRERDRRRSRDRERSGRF
UniProt Q8N4H5, sequence (Q8N4H5 whole entry, looked up): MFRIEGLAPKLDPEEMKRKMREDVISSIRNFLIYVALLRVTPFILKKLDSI

| Target | log2 fold change [1] | log2 fold change (crizotinib) | log2 fold change [2] | log2 fold change [3] | log2 fold change (duvelisib) | log2 fold change (gandotinib) | log2 fold change (tozasertib) | log2 fold change [4] | log2 fold change (doramapimod) | log2 fold change (ispinesib) |
| --- | --- | --- | --- | --- | --- | --- | --- | --- | --- | --- |
| UGDH (UniProt O60701) | -0.106 | 0.079 | 0.041 | -0.161 | 0.061 | -0.064 | 0.046 | 0.049 | -0.106 | 0.165 |
| VDAC1 (UniProt P21796) | 0 | 0.076 | -0.004 | -0.063 | -0.002 | 0.017 | 0 | -0.031 | -0.024 | 0.034 |
| U2AF1 isoform 2 (UniProt Q01081) | -0.046 | 0.067 | 0.03 | -0.134 | 0.044 | -0.005 | 0.05 | 0.114 | -0.143 | 0 |
| WDR11 (UniProt Q9BZH6) | -0.064 | -0.007 | 0.111 | 0.059 | 0.029 | -0.291 | -0.049 | -0.051 | 0.056 | -0.133 |
| TTI1 (UniProt O43156) | 0.075 | -0.143 | 0.003 | 0.059 | -0.03 | -0.119 | 0.041 | 0.033 | 0.059 | -0.204 |
| VPS39 (UniProt Q96JC1) | -0.037 | -0.239 (active) | 0.026 | 0.021 | 0.011 | -0.126 | -0.033 | 0.025 | 0.008 | -0.187 |
| TMEM263 (UniProt Q8WUH6) | 0.03 | -0.717 (active) | -0.029 | 0.018 | -0.007 | -0.385 | -0.019 | 0.046 | -0.075 | -0.936 (active) |
| UHRF1BP1 (UniProt Q6BDS2) | 0.003 | 0.086 | 0.001 | -0.009 | 0.124 | -0.004 | -0.014 | -0.014 | 0.014 | 0.12 |
| XPO1 (UniProt O14980) | -0.016 | -0.138 | 0.089 | 0.006 | -0.024 | -0.223 | 0.027 | 0.094 | -0.034 | -0.081 |
| TP53BP1 isoform 2 (UniProt Q12888) | 0.025 | 0.076 | -0.001 | 0.018 | -0.025 | -0.053 | 0.205 | 0.066 | 0.036 | 0.002 |
| WASH2P (UniProt Q6VEQ5) | -0.002 | -0.321 (active) | -0.017 | 0.021 | -0.02 | -0.03 | -0.071 | -0.038 | 0.041 | -0.358 (active) |
| UBE4A isoform 2 (UniProt Q14139) | 0.036 | -0.275 | 0.069 | 0.29 (active) | 0.006 | -0.076 | 0.037 | 0.117 | -0.023 | -0.172 |
| TRAM1 (UniProt Q15629) | 0.075 | -0.587 (active) | 0.017 | 0.014 | -0.003 | -0.47 (active) | -0.124 | 0.09 | -0.119 | -0.964 (active) |
| XPOT (UniProt O43592) | 0.009 | -0.123 | 0.024 | -0.001 | 0.005 | -0.177 | 0.15 | 0.068 | -0.011 | -0.12 |
| TYW1 (UniProt Q9NV66) | 0.038 | 0.143 | 0.032 | 0.053 | 0.035 | -0.004 | 0.037 | 0.021 | 0.008 | 0.179 |
| TMEM223 (UniProt A0PJW6) | -0.008 | -0.045 | 0.038 | 0.002 | 0.043 | -0.14 | 0.061 | 0 | 0.015 | -0.254 (active) |
| TRIP10 (UniProt Q15642) | 0.08 | -0.009 | -0.085 | -0.026 | 0.005 | 0.044 | -0.003 | 0.038 | -0.036 | -0.021 |
| TUT4 (UniProt Q5TAX3) | 0.069 | 0.075 | -0.286 | 0.095 | 0.166 | 0.024 | 0.044 | 0.195 | -0.003 | -0.124 |
| UBA6 | 0.05 | 0.024 | 0.047 | -0.017 | -0.007 | -0.039 | 0.05 | 0.078 | -0.038 | 0.014 |
| TOMM5 isoform 2 (UniProt Q8N4H5) | 0.043 | 0.139 | 0.124 | -0.053 | 0.075 | 0.136 | -0.008 | -0.023 | -0.078 | -0.051 |
| TOE1 (UniProt Q96GM8) | 0.013 | 0 | -0.221 | 0.211 | -0.01 | 0.219 | 0.041 | 0.066 | 0.065 | -0.021 |
| UBXN10 (UniProt Q96LJ8) | -0.03 | -0.121 | -0.091 | -0.09 | -0.017 | 0.161 | -0.122 | -0.008 | -0.014 | -0.124 |
| TMTC3 (UniProt Q6ZXV5) | 0.054 | -0.088 | -0.052 | 0.072 | -0.017 | -0.039 | -0.012 | 0.038 | 0.018 | -0.188 |
| VPS50 (UniProt Q96JG6) | 0.012 | -0.118 | 0.044 | 0.049 | -0.017 | -0.066 | 0.01 | 0.086 | -0.032 | -0.023 |
| UQCR10 (UniProt Q9UDW1) | -0.036 | 0.079 | 0.071 | -0.043 | 0.089 | -0.403 (active) | 0.013 | 0.013 | -0.025 | 0.095 |
| XRCC6 (UniProt P12956) | 0.013 | -0.064 | 0.088 | -0.042 | 0.016 | -0.149 | 0.075 | 0.091 | -0.05 | -0.039 |
| UBE2E3 (UniProt Q969T4) | 0.008 | 0 | 0.219 | 0.008 | 0.025 | -0.052 | 0.061 | 0.034 | 0.03 | -0.005 |
| TRAPPC13 isoform 5 (UniProt A5PLN9) | -0.037 | -0.054 | 0.067 | 0.009 | 0.02 | -0.007 | -0.028 | 0.087 | 0.047 | 0.032 |
| TMEM70 (UniProt Q9BUB7) | 0.025 | -0.096 | 0.035 | 0.002 | -0.016 | -0.08 | -0.016 | 0.087 | -0.017 | -0.243 |
